Results reported in PubChem BioAssay (EPA / NIEHS).
Active and inactive are the calls of the source. How the source made its calls: active means hit-call score of the fitted dose curve at least 0.9, where 1 is the maximum; inconclusive means response in the unintended direction; inactive means score below 0.9.

These compounds were tested against Estrogen receptor beta (Homo sapiens) (UniProt Q92731) (assay: OT_ER_ERbERb_1440: Odyssey Thera (OT) 24-hour HEK293T Protein-Complementation Assay for Estrogen Receptor-beta/-beta Homodimer (AID 2283380);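 further: scored as signal increase over DMSO baseline for both agonists and antagonists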).
Experimental: OT_ER_ERbERb_1440 is a cell-based assay that uses HEK293T, a human kidney cell line, with measurements taken at 24 hours after chemical dosing in a 384-well plate.OT_ER_ERbERb_1440 is one of one assay component(s) measured or calculated from the OT_ER_ERbERb_1440 assay. It is designed to make measurements of protein fragment complementation, a form of binding reporter, as detected with fluorescence intensity signals by Protein-fragment Complementation technology.Data from the assay component OT_ER_ERbERb_1440 was analyzed into 1 assay endpoint. This assay endpoint, OT_ER_ERbERb_1440, was analyzed in the positive analysis fitting direction relative to DMSO as the negative control and baseline of activity. Using a type of binding reporter, measures of receptor for gain-of-signal activity can be used to understand the binding at the pathway-level as they relate to the gene ESR2. Furthermore, this assay endpoint can be referred to as a primary readout, because the performed assay has only produced 1 assay endpoint. To generalize the intended target to other relatable targets, this assay endpoint is annotated to the nuclear receptor intended target family, where the subfamily is steroidal.
Protein-fragment complementation assay, or PCA, is a method for the identification and quantification of protein-protein interactions. In the PCA, the proteins of interest ("bait" and "prey") are each covalently linked to fragments of a third protein (e.g. DHFR, which acts as a "reporter"). Interaction between the bait and the prey proteins brings the fragments of the reporter protein in close proximity to allow them to form a functional reporter protein whose activity can be measured. The OT ER beta / ER beta assay is a homodimer PCA of the ligand binding domain (LBD; amino acids 310-547) of human ER beta stably expressed in HEK293T cells. […] Cells are fixed in 4 percent formaldehyde and stained with Draq5 (BioStatus) to identify cells prior to signal detection. Fluorescent signal in the basal state of the assay is very low and is primarily punctuate and cytoplasmic. Modulation of this assay is quantified as an increase in mean fluorescence intensity in the nucleus (for agonists) or in the nucleus and cytoplasm (antagonists) relative to vehicle controls, and can be quantified on a high content imaging device or a laser scanning cytometer. The latter instrument is favored for this assay because of the rapid mode of data acquisition, the ability to acquire data from the entire cell population in a well (as opposed to a fraction of the well on the high content devices) and the larger dynamic range typically achieved with this instrument. To assess sensitivity of the ER beta/ER beta LBD assay to ligand, cells were treated with the ER agonist 17- beta-estradiol (E2) in 10-point concentration- response format for 24 hours and monitored response on a laser scanning plate cytometer (Acumen eX3; TTP Lab Tech).

Estrogen receptor beta (Homo sapiens), sequence (Q92731 whole entry, looked up, the tested form may be a part): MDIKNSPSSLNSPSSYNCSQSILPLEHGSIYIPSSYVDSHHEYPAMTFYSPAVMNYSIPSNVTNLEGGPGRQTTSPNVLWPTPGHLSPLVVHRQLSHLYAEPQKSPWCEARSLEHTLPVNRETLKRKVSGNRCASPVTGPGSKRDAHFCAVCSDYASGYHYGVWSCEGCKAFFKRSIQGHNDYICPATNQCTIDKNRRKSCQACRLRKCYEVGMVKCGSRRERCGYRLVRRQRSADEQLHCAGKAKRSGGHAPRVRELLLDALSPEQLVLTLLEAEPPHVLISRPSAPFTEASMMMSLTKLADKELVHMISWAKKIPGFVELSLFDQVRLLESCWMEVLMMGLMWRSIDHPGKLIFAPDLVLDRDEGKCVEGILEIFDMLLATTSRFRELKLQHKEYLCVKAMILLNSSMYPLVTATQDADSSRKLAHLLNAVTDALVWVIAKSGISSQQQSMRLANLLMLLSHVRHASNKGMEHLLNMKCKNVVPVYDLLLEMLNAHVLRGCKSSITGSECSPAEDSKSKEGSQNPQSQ

Structure (SMILES)	outcome	AC50
O=C1c2ccccc2C(=O)N1SC(Cl)(Cl)Cl	inactive	–
Oc1cc(Cl)ccc1Oc1ccc(Cl)cc1Cl	inactive	–
CNC(=O)Oc1ccccc1OC(C)C	inactive	–
C[C@H]1[C@H](c2ccc(Cl)cc2)SC(=O)N1C(=O)NC1CCCCC1	inactive	–
Clc1ccccc1-c1nnc(-c2ccccc2Cl)nn1	inactive	–
CC1(c2ccc(Oc3ccccc3)cc2)OC(=O)N(Nc2ccccc2)C1=O (stereo not drawn)	inactive	–
CCc1ccc(C(=O)NN(C(=O)c2cc(C)cc(C)c2)C(C)(C)C)cc1	inactive	–
CCCN(CCOc1c(Cl)cc(Cl)cc1Cl)C(=O)n1ccnc1	inactive	–
COP(=S)(OC)Oc1ccc([N+](=O)[O-])cc1	inactive	–
O=C(NC(=O)c1c(F)cccc1F)Nc1ccc(OC(F)(F)C(F)OC(F)(F)F)c(Cl)c1 (stereo not drawn)	inactive	–
Oc1ccc(Cl)cc1Cc1ccccc1	–	12 µM (active)
COc1nn(CSP(=S)(OC)OC)c(=O)s1	inactive	–
O=C(O)C(F)(F)C(F)(F)C(F)(F)C(F)(F)C(F)(F)C(F)(F)C(F)(F)F	inactive	–
CNC(=O)Oc1cccc(N=CN(C)C)c1	inactive	–
CN1CSC(=S)N(C)C1	inactive	–
N#Cc1c(Cl)c(Cl)c(Cl)c(C#N)c1Cl	–	0.338 µM (active)
C#CCN1C(=O)COc2cc(F)c(N3C(=O)C4=C(CCCC4)C3=O)cc21	inactive	–
COP(=S)(OC)Oc1ccc(SC)c(C)c1	inactive	–
CCOCN(C(=O)CCl)c1c(C)cccc1CC	inactive	–

Structure (SMILES)	outcome	AC50
CC1(C)C(C=C(Cl)Cl)C1C(=O)OC(C#N)c1ccc(F)c(Oc2ccccc2)c1 (stereo not drawn)	inactive	–
O=C(O)CCCOc1ccc(Cl)cc1Cl	inactive	–
ClC1C(Cl)C(Cl)C(Cl)C(Cl)C1Cl (stereo not drawn)	inactive	–
CC(C)(C)C(O)/C(=C\c1ccc(Cl)cc1Cl)n1cncn1 (stereo not drawn)	inactive	–
CC(C)(C)C(O)C(Oc1ccc(Cl)cc1)n1cncn1 (stereo not drawn)	–	55.6 µM (active)
CC(C)N(C(=O)COc1nnc(C(F)(F)F)s1)c1ccc(F)cc1	inactive	–
N#CN	inactive	–
COP(=O)(OC)OC=C(Cl)Cl	inactive	–
CCC(C)(NC(=O)c1cc(Cl)c(C)c(Cl)c1)C(=O)CCl (stereo not drawn)	inactive	–
O=[N+]([O-])/N=C1\NCCN1Cc1ccc(Cl)nc1	inactive	–
OCCOc1ccccc1	inactive	–
CC(C)OC(=O)Nc1cccc(Cl)c1	inactive	–
CNC(=O)CSP(=S)(OC)OC	inactive	–
O=[N+]([O-])c1c(Cl)c(Cl)c(Cl)c(Cl)c1Cl	inactive	–
CCOC1Oc2ccc(OS(C)(=O)=O)cc2C1(C)C (stereo not drawn)	inactive	–
CCC(C)Nc1c([N+](=O)[O-])cc(C(C)(C)C)cc1[N+](=O)[O-] (stereo not drawn)	–	38.5 µM (active)
O=C(Nc1ccccc1)Nc1cnns1	inactive	–
CCC(C)(C)C(=O)OC1=C(c2ccc(Cl)cc2Cl)C(=O)OC12CCCCC2	inactive	–
CNC(=O)/C=C(\C)OP(=O)(OC)OC	inactive	–
